# Measurements taken from article PMC4336329 (PLoS ONE, 2015).
# Hit rate of the full screen: of about 310,000 compounds, about 14,000 (4.5%) showed an effect of 50% or more. Effects have a minus sign here. The sample holds strong results, similar compounds and a random draw of the others, so the mix is not that of the screen.
# Target: human ether-à-go-go-related gene (hERG) potassium channel (human, UniProt Q12809)
# Experiment: primary screen, population patch clamp on CHO cells stably expressing hERG; higher = less effect of the substance
# 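Note: peak tail current of the secondary pulse compared with the same well before compound.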
# Chain of human ether-à-go-go-related gene (hERG) potassium channel (Q12809 whole entry, looked up): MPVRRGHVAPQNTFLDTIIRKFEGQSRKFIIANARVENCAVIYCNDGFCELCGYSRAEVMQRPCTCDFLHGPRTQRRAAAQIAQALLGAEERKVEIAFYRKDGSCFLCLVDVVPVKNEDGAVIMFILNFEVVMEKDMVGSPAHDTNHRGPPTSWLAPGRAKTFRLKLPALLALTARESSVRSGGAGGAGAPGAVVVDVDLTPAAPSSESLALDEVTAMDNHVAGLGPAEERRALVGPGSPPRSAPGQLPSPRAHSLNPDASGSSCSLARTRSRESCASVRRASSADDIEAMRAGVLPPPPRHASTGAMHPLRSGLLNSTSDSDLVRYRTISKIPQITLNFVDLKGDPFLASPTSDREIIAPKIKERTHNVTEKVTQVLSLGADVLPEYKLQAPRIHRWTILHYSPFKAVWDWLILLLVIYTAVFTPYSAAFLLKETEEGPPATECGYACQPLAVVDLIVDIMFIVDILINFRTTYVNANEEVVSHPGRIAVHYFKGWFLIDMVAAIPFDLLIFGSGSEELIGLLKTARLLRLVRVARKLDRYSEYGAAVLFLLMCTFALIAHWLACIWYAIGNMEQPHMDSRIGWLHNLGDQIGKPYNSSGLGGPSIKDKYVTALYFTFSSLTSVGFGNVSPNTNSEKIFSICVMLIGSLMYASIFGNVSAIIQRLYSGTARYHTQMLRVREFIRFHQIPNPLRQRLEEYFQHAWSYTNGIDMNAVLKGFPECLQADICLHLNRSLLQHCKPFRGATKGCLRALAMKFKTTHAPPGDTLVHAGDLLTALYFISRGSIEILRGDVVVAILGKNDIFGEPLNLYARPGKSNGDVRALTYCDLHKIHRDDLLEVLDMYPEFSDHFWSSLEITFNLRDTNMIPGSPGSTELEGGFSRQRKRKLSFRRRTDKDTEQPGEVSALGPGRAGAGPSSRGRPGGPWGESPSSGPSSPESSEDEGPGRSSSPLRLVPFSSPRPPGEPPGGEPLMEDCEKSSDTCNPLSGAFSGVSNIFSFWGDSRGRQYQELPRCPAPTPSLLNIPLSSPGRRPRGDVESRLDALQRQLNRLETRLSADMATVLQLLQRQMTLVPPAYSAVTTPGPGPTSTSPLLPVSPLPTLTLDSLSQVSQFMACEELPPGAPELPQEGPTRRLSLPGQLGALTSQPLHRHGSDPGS
row,Compound,"hERG current change (%, negative = inhibition) at 10uM [%]"
1,Cn1nnnc1Sc1ncnc2scc(-c3ccccc3Br)c12,-4.66
2,OC(CN1CCCCC1)Cn1c2ccccc2c2ccccc21 (stereo not drawn),3.16
3,COc1cc2ccccc2cc1C(=O)OCC(=O)N(C)c1c(N)n(Cc2ccccc2)c(=O)[nH]c1=O,3.29
4,CCOC(=O)N1CCC2(CC1)C(C#N)=C(N)OC1=C2C(=O)CCC1,-0.515
5,O=C(N/N=C/c1ccccc1O)C1CC(=O)N(c2ccc(Cl)cc2)C1 (stereo not drawn),8.21
6,CCOC(=O)CSc1nnc(-c2cccs2)n1-c1ccccc1,-42.8
7,COC(=O)C1=C(C)N(c2ccc(C)c(C)c2)/C(=C/c2cccs2)C1=O,-17.7
8,CNCCc1c[nH]c2ccc(O)cc12.O=C(O)C(=O)O,17.7
9,Clc1cccc(C[n+]2cc(-c3ccccc3)n3c2CCC3)c1.[Br-],-25.7
10,COc1ccc(Nc2nc(N)nc(CN3CCc4ccccc4C3)n2)cc1,-56.4
11,COc1ccccc1N1CCN(C2CC(=O)N(c3ccc(F)cc3)C2=O)CC1 (stereo not drawn),0.313
12,O=c1[nH]oc2cc(Cl)ccc12,11.3
13,O=[N+]([O-])c1ccc(O)c(Nc2c([N+](=O)[O-])ccc3nonc23)c1,16
14,COc1ccc2cc1Oc1ccc(cc1)C[C@H]1c3cc(c(OC)cc3CCN1C)Oc1c(OC)c(OC)cc3c1[C@H](C2)N(C)CC3,-37.4
15,CCCC[n+]1ccc(-c2nc3ccc([N+](=O)[O-])cc3[nH]2)cc1,-59.5
16,C/C(=N/OCC(=O)NCCCCCCNC(=O)CO/N=C(/C)c1cccs1)c1cccs1,-20.8
17,Cc1ccc(S(=O)(=O)c2nc(NCCCn3ccnc3)sc2Cl)cc1,-78.6
18,CN(CC#CC(O)(c1ccccc1)c1ccccc1)C(C)(C)C,-69
19,CCOc1ccc2[nH]c(=O)c(CN(CC3CCCN3CC)C(=O)NCc3ccccc3)cc2c1 (stereo not drawn),-63.2
20,COc1ccccc1OCC(O)CN1CCN(C(=O)c2ccccc2)CC1.Cl (stereo not drawn),1.39

row,Compound,"hERG current change (%, negative = inhibition) at 10uM [%]"
1,Cc1ccc(S(=O)(=O)N(C)C)cc1NC(=O)COC(=O)CCC1CCCC1,-18.5
2,Cc1cc(C(=O)Nc2cccc(C)c2C)n(-c2ccccc2)n1,-11.7
3,OCCC1CN(Cc2ccc(Oc3ncccn3)cc2)CCN1C1CCCCC1 (stereo not drawn),-7.34
4,Cc1ccc(-c2cc(C(=O)NCCCN3CCOCC3)no2)cc1,-30.8
5,CCOC(=O)C1(CC2CCCCO2)CCN(Cc2nc(C(C)C)cs2)CC1 (stereo not drawn),-5.24
6,O=C(CNCc1cccs1)Nc1cc(S(=O)(=O)N2CCCC2)ccc1Cl,-52
7,O=c1cccc2n1C[C@@H]1C[C@@H]2CN(CC(O)c2ccc([N+](=O)[O-])cc2)C1 (stereo partly drawn),-49
8,COC(=O)C1C(=O)C2=C(CC1C)Nc1ccccc1NC2c1ccc(C)s1 (stereo not drawn),12.8
9,COc1ccccc1CCNCc1ccc(OC)c(OCc2ccccc2)c1,-71.9
10,O=C1CCCN1c1ccc(S(=O)(=O)N2CCN(c3ccccc3)CC2)cc1,16.3
11,CC(=O)Nc1nnc(CCS(=O)(=O)c2ccc(C)c(C)c2)s1,8.73
12,Cl.O=C(NC1CCN(Cc2ccccc2)CC1)c1ccccc1OCc1ccccc1,-69.3
13,COCCN(C(=O)c1ccccc1)c1nc(-c2ccc(OC)cc2)cs1,28.5
14,O=C(CC(c1ccccc1)c1cc(Cl)ccc1O)NCCN1CCOCC1 (stereo not drawn),-42.1
15,CCC(=O)Nc1cc2nn(-c3ccc(OC)cc3)nc2cc1C,0.0727
16,COc1ccccc1C1C=C(c2ccc(Cl)cc2)Nc2nc(N3C(=O)CCC3=O)nn21 (stereo not drawn),-32.8
17,CCOC(=O)C1CCCN(C/C=C/c2ccccc2[N+](=O)[O-])C1 (stereo not drawn),-68.2
18,Cn1c(SCC(N)=O)nnc1C1CCN(S(=O)(=O)c2ccccc2C(F)(F)F)CC1,13.3
19,O=C(NCCCN1CCc2ccccc2C1)C1CCN(c2nnc(-n3cccc3)s2)CC1,-55.6
20,C[N+]1(CC(=O)Nc2ccc(F)cc2)CCN(C(=O)c2ccco2)CC1.[Cl-],13.2

row,Compound,"hERG current change (%, negative = inhibition) at 10uM [%]"
1,COc1ccc(CNCc2ccncc2)c(OC)c1.Cl,-0.685
2,CCCCCn1c(SCCC(C)C)nc2c1c(=O)[nH]c(=O)n2C,-11.9
3,O=c1c2ccccc2oc2cc(NCCCN3CCOCC3)ccc12,-29.7
4,O=C(CN1CCN(S(=O)(=O)c2ccc(Cl)c(Cl)c2)CC1)N1CCCCC1,-53.5
5,CCCCn1c(=NC(=O)c2ccc3c(c2)OCO3)c(C#N)cc2c(=O)n3cccc(C)c3nc21,-5.68
6,C=CCn1c(COc2ccc(Cl)cc2)nnc1SCC(=O)N1CC(=O)Nc2ccccc21,-63.5
7,CCOC(=O)C1(Cc2ccccc2)CCN(Cc2cn[nH]c2-c2ccccc2)CC1,-28.8
8,CC(=O)N1CC(C)Sc2ccc(S(=O)(=O)NCc3ccccc3Cl)cc21 (stereo not drawn),-8.78
9,COc1cccc(NC(=O)Cn2nc(Cc3cccnc3)c3ccccc3c2=O)c1,-34.6
10,OCCC1CN(Cc2cc(F)ccc2F)CCN1CCCc1ccccc1 (stereo not drawn),-70.3
11,O=C(C1=C[C@@H](c2csc3ccccc23)C[C@@H](OCc2ccc(CO)cc2)O1)N1CCOCC1,-27.5
12,Cc1ccc(-c2nc3cnccn3c2Nc2ccc3c(c2)OCO3)cc1,-25.7
13,O=C(O)C1C2C=CC(C2)C1C(=O)N1CCN(C/C=C/c2ccccc2)CC1 (stereo not drawn),17.1
14,O=C1SCCC1NC(=O)C(c1ccccc1)c1ccccc1 (stereo not drawn),3.15
15,CCCCOc1ccc(C(O)(CC)CCN2CCOCC2)cc1 (stereo not drawn),-13.4
16,CCN(CCn1cccn1)Cc1ccccc1OCC(O)CN1CCc2ccccc2C1 (stereo not drawn),-51.5
17,O=C(Nc1ccccc1)C1CC(=O)n2ncnc2N1 (stereo not drawn),6.48
18,COc1ccccc1NC(=S)N(Cc1ccco1)Cc1cc2ccc(C)c(C)c2[nH]c1=O,-8.05
19,CCc1cc2c(cc3c(=O)n(CC(=O)N4CCN(C)CC4)ncn32)s1,-14.3
20,COC(=O)c1cccc(CSc2nnc(C)s2)c1,-1.67
